The values below come from PubChem BioAssay (EPA / NIEHS).

The AC50 is the midpoint of the concentration-response curve, whichever way the signal moves.

Each structure is given as a SMILES string. Calls of active or inactive are those of the source. The calls were made as follows: active = hit-call score of the fitted dose curve at least 0.9, where 1 is the maximum; inactive = score below 0.9.

Read-out in experiment [1]: C-C motif chemokine 2 (Homo sapiens) (UniProt P13500)
Description: BSK_KF3CT_MCP1: BioMAP Diversity Plus: KF3CT Assay for Monocyte Chemoattractant Protein 1 (MCP1/CCL2) Biomarker Activity (AID 2283073). To be noted: primary human keratinocytes with fibroblasts; actives raise or lower the signal. The essentials: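 KF3CT skin co-culture (keratinocytes/foreskin fibroblasts), 24 h post-dose; MCP-1 by ELISA; gain/loss of signal fit bidirectionally vs DMSO baseline.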

Read-out in experiment [2]: urokinase plasminogen activator (uPA), PLAU (gene 5328)
As to the kind of experiment: BSK_KF3CT_uPA: BioMAP Diversity Plus: KF3CT Assay for urokinase plasminogen activator (uPA) Biomarker Activity (AID 2283075). Conditions: primary human keratinocytes with fibroblasts; actives raise or lower the signal. The essentials: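 Human keratinocyte plus foreskin fibroblast primary co-culture exposed to chemical for 24 h. uPA levels were quantified by ELISA, and activity was fitted bidirectionally against a DMSO negative-control baseline.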

Read-out in experiment [3]: CD40, CD40 (gene 958)
Description: BSK_LPS_CD40: BioMAP Diversity Plus: LPS Assay for CD40 Biomarker Activity (AID 2283076). Conditions: primary human HUVEC with PBMC; actives raise or lower the signal. The gist of the method: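 ELISA readout of CD40 in HUVEC/PBMC co-culture (BSK_LPS system), 24 h post-dosing; bidirectional curve fit, DMSO baseline; parallel SRB total-protein staining for cytotoxicity.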

Read-out in experiment [4]: E-selectin (Homo sapiens) (UniProt P16581)
Description: BSK_LPS_Eselectin: BioMAP Diversity Plus: LPS Assay for Eselectin Biomarker Activity (AID 2283077). Conditions: primary human HUVEC with PBMC; actives raise or lower the signal. The gist of the method: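 ELISA readout of E-selectin, 24 h post-dose, HUVEC + PBMC co-culture (LPS system). Gain or loss of signal vs DMSO baseline, bidirectional fit.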

Read-out in experiment [5]: Interleukin-8 (IL8), CXCL8 (gene 3576)
As to the kind of experiment: BSK_LPS_IL8: BioMAP Diversity Plus: LPS Assay for Interleukin-8 (IL8) Biomarker Activity (AID 2283078). To be noted: primary human HUVEC with PBMC; actives raise or lower the signal. The essentials:
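HUVEC + PBMC co-culture, LPS-activated; test chemicals dosed, IL-8 read by ELISA at 24 h. Bidirectional curve fit vs DMSO baseline (gain or loss of signal).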

Experiment [6] is described as follows: BSK_LPS_SRB: Viability Assessment in the BioMAP Diversity Plus: LPS Assay (AID 2283079).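 Also: total protein by sulforhodamine B absorbance as a cytotoxicity measure; measured one day after compound addition; fitted in both directions against DMSO so loss or gain of signal counts.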 Conditions: primary human HUVEC with PBMC. The gist of the method: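 HUVEC + PBMC co-culture, LPS-stimulated; compound 24 h. 10% TCA fix, 0.1% SRB stain, A560. Bidirectional fit vs DMSO.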
Read-out in experiment [7]: Interleukin-1 alpha (IL1a), IL1A (gene 3552)
As to the kind of experiment: BSK_LPS_IL1a: BioMAP Diversity Plus: LPS Assay for Interleukin-1 alpha (IL1a) Biomarker Activity (AID 2283080). Conditions: primary human HUVEC with PBMC; actives raise or lower the signal. The essentials: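 HUVEC/PBMC co-culture, LPS system; 24 h after dosing; IL-1a by ELISA; gain or loss of signal fitted bidirectionally vs DMSO baseline.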

Read-out in experiment [8]: Monocyte Chemoattractant Protein-1 (MCP1), CCL2 (gene 6347)
As to the kind of experiment: BSK_LPS_MCP1: BioMAP Diversity Plus: LPS Assay for Monocyte Chemoattractant Protein-1 (MCP1) Biomarker Activity (AID 2283081).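 As to AC50: secreted MCP-1 protein quantified by ELISA in culture supernatant.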 To be noted: primary human HUVEC with PBMC; actives raise or lower the signal. The gist of the method:
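ELISA read-out of MCP-1 after 24 h chemical dosing of a human umbilical vein endothelial cell/peripheral blood mononuclear cell co-culture stimulated with LPS. Gain or loss of signal fitted relative to DMSO controls.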

Experiment [9] is described as follows: BSK_LPS_PGE2: BioMAP Diversity Plus: LPS Assay for Prostaglandin E2 (PGE2) Biomarker Activity (AID 2283082).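 As to AC50: secreted prostaglandin E2 measured by ELISA in LPS-stimulated co-culture.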 Conditions: primary human HUVEC with PBMC; actives raise or lower the signal. The gist of the method:
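HUVEC plus human PBMC co-culture stimulated with LPS; secreted PGE2 quantified by ELISA 24 h after chemical dosing. Activity fitted bidirectionally against DMSO baseline; parallel SRB staining (0.1% SRB after 10% TCA fixation, 560 nm) flags overt cytotoxicity.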

Read-out in experiment [10]: Macrophage colony-stimulating factor (MCSF), CSF1 (gene 1435)
As to the kind of experiment: BSK_LPS_MCSF: BioMAP Diversity Plus: LPS Assay for Macrophage colony-stimulating factor (MCSF) Biomarker Activity (AID 2283083). Conditions: primary human HUVEC with PBMC; actives raise or lower the signal. The essentials: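 HUVEC + PBMC co-culture (human primary), 24 h post-dose; M-CSF by ELISA; gain/loss of signal fitted bidirectionally vs DMSO baseline.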

Read-out in experiment [11]: Tissue Factor, F3 (gene 2152)
Description: BSK_LPS_TissueFactor: BioMAP Diversity Plus: LPS Assay for Tissue Factor Biomarker Activity (AID 2283084). To be noted: primary human HUVEC with PBMC; actives raise or lower the signal. The gist of the method: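 HUVEC/PBMC co-culture, LPS-activated; CD142 ELISA read 24 h post-dose; bidirectional curve fit vs DMSO negative control.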

Read-out in experiment [12]: Tumor necrosis factor (Homo sapiens) (UniProt P01375)
Description: BSK_LPS_TNFa: BioMAP Diversity Plus: LPS Assay for Tumour Necrosis Factor alpha (TNFa) Biomarker Activity (AID 2283085). To be noted: primary human HUVEC with PBMC; actives raise or lower the signal. The gist of the method: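 Human umbilical vein endothelial cells co-cultured with PBMC and stimulated with LPS. TNFa was measured by ELISA 24 h after chemical dosing, fitted bidirectionally relative to DMSO.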

Read-out in experiment [13]: Vascular cell adhesion molecule 1 (VCAM1), VCAM1 (gene 7412)
Description: BSK_LPS_VCAM1: BioMAP Diversity Plus: LPS Assay for Vascular cell adhesion molecule 1 (VCAM1) Biomarker Activity (AID 2283086). Conditions: primary human HUVEC with PBMC; actives raise or lower the signal. The gist of the method: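 Human umbilical vein endothelial cells co-cultured with PBMC and stimulated with LPS; VCAM-1 measured by ELISA 24 h after dosing. Bidirectional curve fitting against DMSO baseline; cytotoxicity tracked in parallel by SRB total-protein staining.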

Read-out in experiment [14]: CD38, CD38 (gene 952)
Description: BSK_SAg_CD38: BioMAP Diversity Plus: SAg Assay for CD38 Biomarker Activity (AID 2283087). Conditions: primary human HUVEC with PBMC; actives raise or lower the signal. The essentials:
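Human HUVEC plus PBMC co-culture stimulated with superantigen; CD38 measured by ELISA 24 h after chemical dosing. Fluorescence read-out, bidirectional fit against DMSO; cytotoxicity tracked in parallel by SRB and Alamar Blue.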

Read-out in experiment [15]: CD40, CD40 (gene 958)
As to the kind of experiment: BSK_SAg_CD40: BioMAP Diversity Plus: SAg Assay for CD40 Biomarker Activity (AID 2283088). To be noted: primary human HUVEC with PBMC; actives raise or lower the signal. The essentials: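 HUVEC/PBMC co-culture, 24 h post-dose; CD40 by ELISA, fluorescence intensity; bidirectional fit vs DMSO negative control.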

Read-out in experiment [16]: CD69, CD69 (gene 969)
As to the kind of experiment: BSK_SAg_CD69: BioMAP Diversity Plus: SAg Assay for CD69 Biomarker Activity (AID 2283089).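 As to AC50: cell surface CD69 protein quantified by ELISA with fluorescence detection.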 Conditions: primary human HUVEC with PBMC; actives raise or lower the signal. The gist of the method: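 Values derive from bidirectional fitting relative to DMSO vehicle. Cells: umbilical vein endothelium plus peripheral blood mononuclear cells, treated 24 h before fluorescent ELISA for CD69.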

Read-out in experiment [17]: Monocyte Chemoattractant Protein-1 (MCP1), CCL2 (gene 6347)
As to the kind of experiment: BSK_SAg_MCP1: BioMAP Diversity Plus: SAg Assay for Monocyte Chemoattractant Protein-1 (MCP1) Biomarker Activity (AID 2283090). To be noted: primary human HUVEC with PBMC; actives raise or lower the signal. The gist of the method: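 MCP-1 levels in the endothelial–PBMC SAg co-culture were quantified by ELISA at 24 h post-dosing; both increases and decreases versus DMSO scored. Cytotoxicity monitored by SRB total protein in parallel cultures.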

Read-out in experiment [18]: E-selectin (Homo sapiens) (UniProt P16581)
Description: BSK_SAg_Eselectin: BioMAP Diversity Plus: SAg Assay for Eselectin Biomarker Activity (AID 2283091). To be noted: primary human HUVEC with PBMC; actives raise or lower the signal. The essentials:
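E-selectin ELISA readout at 24 h post-dosing in human umbilical vein endothelial cell/PBMC co-culture; gain or loss of signal fitted relative to DMSO baseline.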

Read-out in experiment [19]: Monokine induced gamma interferon (MIG), CXCL9 (gene 4283)
Description: BSK_SAg_MIG: BioMAP Diversity Plus: SAg Assay for Monokine induced gamma interferon (MIG) Biomarker Activity (AID 2283092). Conditions: primary human HUVEC with PBMC; actives raise or lower the signal. The gist of the method: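 Values reflect bidirectional fitting of ELISA-measured MIG against DMSO vehicle, taken 24 h after dosing of a co-culture of human umbilical vein endothelial cells and peripheral blood mononuclear cells.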

Chain of Tumor necrosis factor (Homo sapiens) (P01375 whole entry, looked up): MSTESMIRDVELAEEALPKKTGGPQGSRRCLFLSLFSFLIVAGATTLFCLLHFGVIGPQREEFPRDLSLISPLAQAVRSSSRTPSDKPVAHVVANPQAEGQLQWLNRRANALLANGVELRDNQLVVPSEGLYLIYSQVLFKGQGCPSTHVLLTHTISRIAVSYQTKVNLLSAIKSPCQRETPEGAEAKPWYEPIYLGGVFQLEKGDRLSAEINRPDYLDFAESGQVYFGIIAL
Chain of E-selectin (Homo sapiens) (P16581 whole entry, looked up): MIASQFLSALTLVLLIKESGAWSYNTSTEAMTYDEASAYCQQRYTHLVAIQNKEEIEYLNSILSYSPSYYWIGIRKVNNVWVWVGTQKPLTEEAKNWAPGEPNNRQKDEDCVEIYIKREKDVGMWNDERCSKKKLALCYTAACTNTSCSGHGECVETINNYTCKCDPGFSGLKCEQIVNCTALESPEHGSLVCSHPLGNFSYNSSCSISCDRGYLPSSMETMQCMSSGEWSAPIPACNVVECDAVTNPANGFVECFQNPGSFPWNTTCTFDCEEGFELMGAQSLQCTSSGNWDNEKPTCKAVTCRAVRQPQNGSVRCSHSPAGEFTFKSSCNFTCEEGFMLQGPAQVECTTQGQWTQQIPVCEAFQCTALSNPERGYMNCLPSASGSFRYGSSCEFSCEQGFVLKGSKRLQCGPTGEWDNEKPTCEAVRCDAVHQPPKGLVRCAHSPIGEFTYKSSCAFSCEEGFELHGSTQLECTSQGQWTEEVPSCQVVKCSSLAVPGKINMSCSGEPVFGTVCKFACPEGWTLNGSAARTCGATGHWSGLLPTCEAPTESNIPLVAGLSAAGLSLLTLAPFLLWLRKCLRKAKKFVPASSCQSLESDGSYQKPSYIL

Turning to `OC[C@H]1O[C@H](O[C@]2(CCl)O[C@H](CCl)[C@@H](O)[C@@H]2O)[C@H](O)[C@@H](O)[C@H]1Cl`, the result in experiment [1], in [2], in [3], in experiment [4], in experiment [5] and in [6] was inactive. Besides, the outcome in [7], in experiment [8], in experiment [9], in experiment [10], in [11] and in experiment [12] was inactive. For the same compound, the outcome in [13], in experiment [14], in experiment [15], in experiment [16], in [17] and in experiment [18] was inactive. Moreover, in experiment [19], the result was inactive.

For `CCn1c2ccccc2c2cc(N)ccc21`, the outcome in [1], in experiment [2], in [4], in [5], in experiment [6] and in experiment [11] was inactive. Moreover, the result in experiment [12], in experiment [13], in experiment [18] and in experiment [19] was inactive. For the same compound, the AC50 in [3] was 5.63 µM (active); in [7] it was 0.653 µM (active); in experiment [8] it was 1.24 µM (active); in experiment [9], 5.42 µM (active); in [10], 7.37 µM (active); in [14], 4.91 µM (active). Also, the AC50 in experiment [15] was 6.33 µM (active); in [16], 4.02 µM (active); in [17] it was 1.85 µM (active).

Consider `N#Cc1ccc(CC(=NNC(=O)Nc2ccc(OC(F)(F)F)cc2)c2cccc(C(F)(F)F)c2)cc1`, for which the result in experiment [1], in experiment [2], in [3], in experiment [4], in experiment [5] and in experiment [6] was inactive. For the same compound, the result in [7], in experiment [8], in experiment [10], in experiment [11], in experiment [12] and in experiment [13] was inactive. Further, the outcome in experiment [14], in experiment [15], in experiment [16], in experiment [17], in experiment [18] and in [19] was inactive. The half-maximal activity concentration (AC50) in [9] was 2.68 µM (active).
